Results as given in paper PMC4336329 (PLoS ONE, 2015).
In all, about 310,000 compounds went through this assay and about 14,000 (4.5%) showed an effect of 50% or more. Effects have a minus sign here. This excerpt belongs to a sample that is enriched for strong results.

These molecules were tested against human ether-à-go-go-related gene (hERG) potassium channel (human, UniProt Q12809) (assay: primary screen, population patch clamp on CHO cells stably expressing hERG; higher = less effect of the substance).
human ether-à-go-go-related gene (hERG) potassium channel, sequence (Q12809 whole entry, looked up): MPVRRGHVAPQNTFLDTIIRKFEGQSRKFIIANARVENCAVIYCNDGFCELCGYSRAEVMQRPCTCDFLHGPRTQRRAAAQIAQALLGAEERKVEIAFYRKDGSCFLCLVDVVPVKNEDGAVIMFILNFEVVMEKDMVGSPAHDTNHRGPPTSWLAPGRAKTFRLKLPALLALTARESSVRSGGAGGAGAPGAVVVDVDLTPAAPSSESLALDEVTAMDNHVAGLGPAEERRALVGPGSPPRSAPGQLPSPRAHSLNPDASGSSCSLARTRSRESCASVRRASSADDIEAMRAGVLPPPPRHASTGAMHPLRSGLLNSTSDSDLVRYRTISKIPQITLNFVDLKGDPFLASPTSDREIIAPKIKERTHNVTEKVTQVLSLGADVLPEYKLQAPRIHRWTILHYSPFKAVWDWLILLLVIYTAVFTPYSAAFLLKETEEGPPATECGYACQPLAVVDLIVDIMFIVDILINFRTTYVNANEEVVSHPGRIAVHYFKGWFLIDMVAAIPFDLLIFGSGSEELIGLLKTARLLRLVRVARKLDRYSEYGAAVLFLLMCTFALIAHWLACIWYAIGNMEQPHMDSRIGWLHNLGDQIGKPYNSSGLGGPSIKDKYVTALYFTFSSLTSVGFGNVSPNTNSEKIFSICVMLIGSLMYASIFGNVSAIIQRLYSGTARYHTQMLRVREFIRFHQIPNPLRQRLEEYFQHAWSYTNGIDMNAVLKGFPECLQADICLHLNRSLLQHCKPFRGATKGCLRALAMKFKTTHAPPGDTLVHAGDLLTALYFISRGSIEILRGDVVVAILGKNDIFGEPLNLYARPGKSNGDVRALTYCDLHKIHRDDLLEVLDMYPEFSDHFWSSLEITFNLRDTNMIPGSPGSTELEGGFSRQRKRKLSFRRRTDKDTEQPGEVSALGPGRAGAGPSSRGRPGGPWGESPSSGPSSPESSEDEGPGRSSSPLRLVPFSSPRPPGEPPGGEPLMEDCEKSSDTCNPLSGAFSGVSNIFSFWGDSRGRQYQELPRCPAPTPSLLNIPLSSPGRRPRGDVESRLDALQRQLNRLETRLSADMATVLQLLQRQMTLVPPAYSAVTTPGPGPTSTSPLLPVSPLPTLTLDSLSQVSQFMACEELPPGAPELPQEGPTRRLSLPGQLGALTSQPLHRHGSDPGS
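Also: peak tail current of the secondary pulse compared with the same well before compound.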

Going from `O=C(COC(=O)c1ccc(Br)o1)NCc1cccs1` to `Cc1cccnc1NC(=O)CNC(=O)COc1ccccc1`, the “hERG current change (%, negative = inhibition) at 10uM” value rises from -4.11% to 6.69%.

Compared with `COCOc1ccc(C=O)c(O)c1`, `COC(=O)c1ccc(COc2ccc(C)c(C)c2)o1` is higher in “hERG current change (%, negative = inhibition) at 10uM” value: 7.21% for the first, 12.3% for the second.

Compared with `CCOc1ccc(C2CC(c3cccc(OC)c3)Nc3nc(N)nn32)cc1` (centres unmarked), `COc1ccc(NC(=O)CN(C)C(=O)c2ccc3[nH]c4c(c3c2)CC(C)CC4)cc1` (centres unmarked) is higher in “hERG current change (%, negative = inhibition) at 10uM” value: -26% for the first, 7.28% for the second.

Going from `Cc1ccc(/C=N/Nc2ccc(Cl)c(C(=O)O)c2)s1` to `O=C(N/N=C/c1c(Cl)cccc1Cl)c1cccc(F)c1`, the “hERG current change (%, negative = inhibition) at 10uM” value falls from 10% to 3.24%.

First: COc1ccccc1CCNC(=O)CN1C(=O)NC2(CCCC2)C1=O
Second: COc1ccccc1CNC1CCCc2ccccc21.O=C(O)C(=O)O (centres unmarked)
The “hERG current change (%, negative = inhibition) at 10uM” value of the first is lower: -9.26% for the first, -6.19% for the second.

Going from `CC(c1ccco1)N(C(=O)c1ccc(S(=O)(=O)N2CCCCC2)cc1)c1ccccn1` (centres unmarked) to `Cc1ccccc1Cn1cc(S(=O)(=O)CC(=O)N2CCCCC2)c2ccccc21`, the “hERG current change (%, negative = inhibition) at 10uM” value rises from -4.75% to 7.27%.

Going from `CCCC(=O)N(Cc1cc(=O)[nH]c2ccccc12)c1ccc(C)cc1` to `CC/C(C)=N/NC(=O)c1[nH]c2ccc(C)cc2c1-c1ccccc1`, the “hERG current change (%, negative = inhibition) at 10uM” value rises from -3.22% to 0.516%.

First: Cc1cc(CNC(=O)c2cccnc2Cl)c2ccccc2n1
Second: Cc1cc(C(=O)NC(C)c2ccccc2)c2cc(F)ccc2n1 (centres unmarked)
The “hERG current change (%, negative = inhibition) at 10uM” value of the first is lower: -2.82% for the first, 3.06% for the second.

Going from `CCOc1ccc(CN2CCCC(CNC(=O)c3ccc(F)cc3)C2)cc1CO` (centres unmarked) to `CCOc1cc(C(=O)NCc2ccc(F)cc2)ccc1OCC(=O)N1CCCCC1`, the “hERG current change (%, negative = inhibition) at 10uM” value rises from -68.1% to -37.5%.

First: O=C(NC1CCN(C(=S)NCc2ccco2)CC1)NC12CC3CC(CC(C3)C1)C2
Second: O=C(NC1CCCCC1)Oc1ccccc1
The “hERG current change (%, negative = inhibition) at 10uM” value of the first is lower: 5.73% for the first, 17.2% for the second.

Going from `CCOC(=O)N1CCC(N2C(=O)c3ccc(C(=O)O)cc3C2=O)CC1` to `CCC(=O)N1CCN(C(=O)c2ccccc2)CC1`, the “hERG current change (%, negative = inhibition) at 10uM” value falls from 9.66% to 1.82%.

Going from `COc1cccc(C(=O)N2CCN=C2SCc2cccnc2)c1OC` to `COc1ccc(CNC(=O)CN2CCN(c3ccccc3O)CC2)cc1OC`, the “hERG current change (%, negative = inhibition) at 10uM” value rises from 4.44% to 12.6%.

Compared with `COc1ccc(NS(=O)(=O)c2cn(C)cn2)cc1`, `CCn1c(=NC(=O)CS(=O)(=O)c2ccc(C)cc2)sc2cccc(OC)c21` is lower in “hERG current change (%, negative = inhibition) at 10uM” value: 11.9% for the first, -0.869% for the second.

First: c1ccc(N2CCN(c3nc4ccccc4[nH]3)CC2)nc1
Second: c1ccc(N2CCN(Cc3nc4ccccc4[nH]3)CC2)nc1
The “hERG current change (%, negative = inhibition) at 10uM” value of the first is lower: -64.4% for the first, 9.64% for the second.

Compared with `Oc1ccc2ccccc2c1CN1CCN(C/C=C/c2ccccc2)CC1`, `Cl.Nc1nc(N2CCN(C/C=C/c3ccccc3)CC2)nc2ccccc12` is lower in “hERG current change (%, negative = inhibition) at 10uM” value: 14% for the first, -67.7% for the second.

Compared with `CCN(CC)c1nc(N2CCN(C)CC2)nc2ccccc12.Cl`, `Cl.Nc1nc(N2CCCCC2)nc2ccccc12` is lower in “hERG current change (%, negative = inhibition) at 10uM” value: -44.3% for the first, -45.8% for the second.

Compared with `Cl.Nc1nc(N2CCN(c3ccccn3)CC2)nc2ccccc12`, `Nc1nc(N2CCOCC2)nc2ccccc12` is higher in “hERG current change (%, negative = inhibition) at 10uM” value: -68.4% for the first, -19.7% for the second.

First: c1ccc2[nH]c(N3CCOCC3)nc2c1
Second: O=c1c2ccccc2nc(SCCN2CCOCC2)n1CCc1ccccc1
The “hERG current change (%, negative = inhibition) at 10uM” value of the first is higher: 8.82% for the first, -15.4% for the second.

Going from `COC(=O)c1cccc(N(CC(=O)NC2CCCC2)C(=O)CNC(=O)c2cccs2)c1` to `CCOc1ccc(CNC2CCCc3ccccc32)cc1.O=C(O)C(=O)O` (centres unmarked), the “hERG current change (%, negative = inhibition) at 10uM” value falls from -1.26% to -68.1%.

Compared with `O=C(Nc1sc2c(c1C(=O)N1CCOCC1)CCCCC2)c1cccnc1`, `O=C(Nc1ccc(N2CCOCC2)cc1)c1cccc(S(=O)(=O)N2CCC(Cc3ccccc3)CC2)c1` is lower in “hERG current change (%, negative = inhibition) at 10uM” value: 17% for the first, 2.84% for the second.

Compared with `CCN(CC)S(=O)(=O)c1ccc(N2CCCC2)c(NC(=O)CC(C)(C)C)c1`, `COCCn1c(SCCN2CCCCC2)nc2ccccc2c1=O` is lower in “hERG current change (%, negative = inhibition) at 10uM” value: -2.34% for the first, -78.4% for the second.

Compared with `CC1CCCN(C(=O)C2CCC(CNc3c(N4CCCCC4)c(=O)c3=O)CC2)C1` (centres unmarked), `COc1ccc(CCn2c(SCCN3CCCCC3)nc3ccccc3c2=O)cc1OC` is lower in “hERG current change (%, negative = inhibition) at 10uM” value: -8.22% for the first, -53.3% for the second.

First: COc1ccc(-n2c(=O)[nH]c3cc(C(=O)NCCc4ccc(OC)c(OC)c4)ccc3c2=O)c(OC)c1
Second: C=CCNC(=O)CSc1nc2ccccc2c(=O)n1CCc1ccc(OC)c(OC)c1
The “hERG current change (%, negative = inhibition) at 10uM” value of the first is higher: 18.5% for the first, -15.4% for the second.

Compared with `C=CCN1C(=O)NC(c2ccccc2)(C(F)(F)F)S/C1=C(\C#N)c1nnc(N2CCOCC2)n1-c1ccccc1` (centres unmarked), `CN1C(=O)NC(c2ccccc2)(C(F)(F)F)S/C1=C(/C#N)c1nnc(N2CCOCC2)n1-c1ccccc1` (centres unmarked) is lower in “hERG current change (%, negative = inhibition) at 10uM” value: -19.4% for the first, -30.3% for the second.

Going from `C=CCN1C(=O)NC(c2ccc(OC)cc2)(C(F)(F)F)S/C1=C(\C#N)c1nnc(N2CCOCC2)n1-c1ccccc1` (centres unmarked) to `Nc1ccc(C#Cc2c(-c3ccsc3)oc3ccc(N4CCOCC4)cc23)cc1`, the “hERG current change (%, negative = inhibition) at 10uM” value rises from -62.4% to 5.98%.

First: CC1Cc2ccccc2N1C(=S)NC(=O)C1(C)CC1(Cl)Cl (centres unmarked)
Second: COc1ccc(CNC2CCCc3ccccc32)cc1OC.O=C(O)C(=O)O (centres unmarked)
The “hERG current change (%, negative = inhibition) at 10uM” value of the first is higher: 30.1% for the first, -25.3% for the second.

First: COc1cc(CNC2CCCc3ccccc32)cc(OC)c1OC.O=C(O)C(=O)O (centres unmarked)
Second: O=C(O)C(=O)O.O=[N+]([O-])c1ccc(CNC2CCCc3ccccc32)cc1 (centres unmarked)
The “hERG current change (%, negative = inhibition) at 10uM” value of the first is higher: -13.9% for the first, -51.7% for the second.

Going from `O=[N+]([O-])c1ccccc1CNC1CCCc2ccccc21` (centres unmarked) to `CN1CCc2cc(Cl)c(O)cc2[C@@H](c2ccccc2)C1.Cl`, the “hERG current change (%, negative = inhibition) at 10uM” value falls from -5.95% to -56%.

Going from `COc1ccc(OC)c(NC(=O)Cc2coc3cc(C)cc(C)c23)c1` to `COc1ccc(Cl)cc1NC(=S)NCCc1ccc(S(N)(=O)=O)cc1`, the “hERG current change (%, negative = inhibition) at 10uM” value rises from 1.9% to 5.52%.

First: COC(=O)C1=C(c2ccc(F)cc2OCc2ccccc2)C[C@@H]2CC[C@H]1N2C(=O)NCc1ccc(OC)c(OC)c1
Second: CCSc1nc2ccccc2c(=O)n1CCc1ccc(OC)c(OC)c1
The “hERG current change (%, negative = inhibition) at 10uM” value of the first is lower: -2.13% for the first, 14.9% for the second.

Compared with `CCn1c(C)nc2cc(C(=O)NNC(=S)Nc3ccc(F)cc3)ccc21`, `NC(=O)c1ccc(NC(=O)CCN2C(=O)c3ccccc3C2=O)cc1` is higher in “hERG current change (%, negative = inhibition) at 10uM” value: 15.9% for the first, 16% for the second.

First: OC(CNCCc1ccc(Cl)cc1)COCc1ccco1 (centres unmarked)
Second: OC(CNCCc1ccc(Cl)cc1)COc1cc(Cl)ccc1Cl (centres unmarked)
The “hERG current change (%, negative = inhibition) at 10uM” value of the first is higher: -44.6% for the first, -56.6% for the second.

Going from `Cc1cc(Cl)ccc1OCC(O)CNCCc1ccc(S(N)(=O)=O)cc1` (centres unmarked) to `Cc1cc(Cl)ccc1NC(=S)NCCc1ccc(S(N)(=O)=O)cc1`, the “hERG current change (%, negative = inhibition) at 10uM” value rises from -67.6% to -16.1%.

Compared with `O=C(O)C(=O)O.OC(CNCCc1ccc(Cl)cc1Cl)COc1ccccc1` (centres unmarked), `COCCn1c(SCCOc2ccccc2)nc2ccccc2c1=O` is higher in “hERG current change (%, negative = inhibition) at 10uM” value: -25.7% for the first, -6.1% for the second.

First: O=C(CCc1ccccc1O)N/N=C/c1ccc(Sc2cccc3cccnc23)o1
Second: Oc1cccc2ccc(Nc3ccccn3)nc12
The “hERG current change (%, negative = inhibition) at 10uM” value of the first is higher: 21.8% for the first, -53.6% for the second.

Compared with `O=c1c2ccccc2nc(SCCN2CCCCC2)n1CCc1ccccc1`, `NC(=O)CSc1nc2ccccc2c(=O)n1CCc1ccccc1` is higher in “hERG current change (%, negative = inhibition) at 10uM” value: -71.7% for the first, 8.93% for the second.

Going from `COCCn1c(SCC(=O)c2ccccc2)nc2ccccc2c1=O` to `Oc1ccccc1Nc1ccccn1`, the “hERG current change (%, negative = inhibition) at 10uM” value rises from -12.4% to 6.88%.

Going from `O=C(CSc1nnc(NC(=O)Cc2ccc(F)cc2)s1)NCc1ccco1` to `Nc1cc(Nc2ccccc2)c2nonc2c1[N+](=O)[O-]`, the “hERG current change (%, negative = inhibition) at 10uM” value rises from 14.3% to 16.3%.

Compared with `N#Cc1c(Nc2cccc(F)c2)sc2c(O)cc(=O)[nH]c12`, `Br.Cc1cccc(C2CN(C)CCc3c2cc(O)c(O)c3Cl)c1` (centres unmarked) is lower in “hERG current change (%, negative = inhibition) at 10uM” value: 27.3% for the first, -51.1% for the second.

First: Cc1ccccc1-n1c(C)cc(/C=N/Nc2ccc([N+](=O)[O-])cn2)c1C
Second: O=[N+]([O-])c1ccc(-c2nc(=S)c3c(o2)CCCC3)cc1
The “hERG current change (%, negative = inhibition) at 10uM” value of the first is higher: 17.4% for the first, -6.53% for the second.

Going from `Br.C=CCN1CCc2c(cc(O)c(O)c2Cl)C(c2ccccc2)C1` (centres unmarked) to `Br.C=CCN1CCc2cc(O)c(O)cc2C(c2ccccc2)C1` (centres unmarked), the “hERG current change (%, negative = inhibition) at 10uM” value rises from -41% to -23.9%.

Compared with `Br.Oc1ccc(C2CNCCc3c2cc(O)c(O)c3Cl)cc1` (centres unmarked), `Br.CN1CCc2cc(O)c(O)cc2C(c2ccccc2)C1` (centres unmarked) is lower in “hERG current change (%, negative = inhibition) at 10uM” value: -3.12% for the first, -13.6% for the second.

Compared with `c1ccc(Nc2ccccn2)nc1`, `O=c1cccc2n1CC1CC2CN(c2ncnc3c2cnn3-c2ccccc2)C1` (centres unmarked) is lower in “hERG current change (%, negative = inhibition) at 10uM” value: 7.19% for the first, -30% for the second.

Compared with `CN(C)c1ccc(NC(=O)C2C3C=CC(C3)C2C(=O)O)cc1` (centres unmarked), `CC1CN(c2ncnc3c2cnn3-c2ccc(Cl)cc2)CC(C)O1` (centres unmarked) is lower in “hERG current change (%, negative = inhibition) at 10uM” value: 7.65% for the first, 0.749% for the second.

In the case of `O=c1cccc2n1CC1CC2CN(c2ncnc3c2cnn3-c2ccc(Cl)cc2)C1` (centres unmarked), the “hERG current change (%, negative = inhibition) at 10uM” value is reported as -62.1%.
